According to PubChem BioAssay AID1159580 (chemical genetic matrix, 2015):
Hit rate of the full screen: of about 5,500 compounds, about 2,000 (36%) were called active. Another 18% or so got no clear call; they are omitted. Cut-off read from the data, not from the text of the source: active = normalized growth mostly below about 0.91 (no sharp cut-off); inconclusive = no clear call, values can overlap the other calls; inactive = mostly above about 0.92. The list shows a part of the results.

Assay: chemical genetic growth profiling, strain panel (AID 1159580);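 note: tested at 20 µM; growth read once vehicle control cultures reached saturation at 30 °C; 1 = growth at the plate median or of vehicle wells; lower values mean less growth of the strain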
Details: growth OD

Measured: normalized growth

CN(C)[C@@H]1C(=O)C(C(N)=O)=C(O)[C@@]2(O)C(=O)C3=C(O)c4c(O)cccc4[C@@](C)(O)[C@H]3[C@H](O)[C@@H]12
inactive: S. cerevisiae deletion strains, locus YJR075W, strain HOC1, hits give low values 1.01 | S. cerevisiae deletion strains, locus YKL009W, strain mrt4, hits give low values 0.996 | S. cerevisiae deletion strains, locus YKL068W, hits give low values 0.997 | S. cerevisiae deletion strains, locus YKL085W, strain MDH1 (second series), hits give low values 0.999 | S. cerevisiae deletion strains, locus YKL085W, strain MDH1, hits give low values 0.999 | S. cerevisiae deletion strains, locus YKL160W, strain elf1, hits give low values 1.02 | S. cerevisiae deletion strains, locus YKL190W, strain CNB1, hits give low values 1.01 | S. cerevisiae deletion strains, locus YKR001C, strain vps1, hits give low values 0.989 | S. cerevisiae deletion strains, locus YKR026C, strain gcn3, hits give low values 1.01 | S. cerevisiae deletion strains, locus YKR091W, strain srl3, hits give low values 1.02 | S. cerevisiae deletion strains, locus YLL001W, strain dnm1, hits give low values 1.02 | S. cerevisiae deletion strains, locus YLL026W, hits give low values 1.03 | S. cerevisiae deletion strains, locus YLL041C, strain sdh2, hits give low values 1.02 | S. cerevisiae deletion strains, locus YLR027C, strain aat2, hits give low values 1.01 | S. cerevisiae deletion strains, locus YLR039C, strain RIC1, hits give low values 1.03 | S. cerevisiae deletion strains, locus YLR058C, strain SHM2, hits give low values 1 | S. cerevisiae deletion strains, locus YLR102C, strain apc9, hits give low values 0.995 | S. cerevisiae deletion strains, locus YLR113W, strain HOG1, hits give low values 0.995 | S. cerevisiae deletion strains, locus YLR221C, strain rsa3, hits give low values 1.01 | S. cerevisiae deletion strains, locus YLR258W, strain gsy2, hits give low values 1.01 | S. cerevisiae deletion strains, locus YLR262C, strain YPT6 (second series), hits give low values 0.997 | S. cerevisiae deletion strains, locus YLR262C, strain YPT6, hits give low values 1.02 | S. cerevisiae deletion strains, locus YLR268W, strain sec22, hits give low values 0.975 | S. cerevisiae deletion strains, locus YLR320W, strain mms22, hits give low values 1.01 | S. cerevisiae deletion strains, locus YLR330W, strain CHS5, hits give low values 1.01 | S. cerevisiae deletion strains, locus YLR342W, strain FKS1 (second series), hits give low values 0.976 | S. cerevisiae deletion strains, locus YLR342W, strain FKS1, hits give low values 1 | S. cerevisiae deletion strains, locus YLR357W, strain rsc2, hits give low values 1 | S. cerevisiae deletion strains, locus YLR370C, strain arc18, hits give low values 1.02 | S. cerevisiae deletion strains, locus YLR371W, strain rom2, hits give low values 1 | S. cerevisiae deletion strains, locus YLR384C, strain iki3, hits give low values 1.02 | S. cerevisiae deletion strains, locus YLR418C, strain cdc73, hits give low values 0.986 | S. cerevisiae deletion strains, locus YML016C, strain PPZ1, hits give low values 0.994 | S. cerevisiae deletion strains, locus YML032C, strain rad52, hits give low values 0.98 | S. cerevisiae deletion strains, locus YML120C, strain ndi1, hits give low values 1.01 | S. cerevisiae deletion strains, locus YML124C, strain tub3, hits give low values 1 | S. cerevisiae deletion strains, locus YMR058W, strain fet3, hits give low values 0.977 | S. cerevisiae deletion strains, locus YMR078C, strain ctf18, hits give low values 1 | S. cerevisiae deletion strains, locus YMR125W, strain sto1, hits give low values 1.01 | S. cerevisiae deletion strains, locus YMR129W, hits give low values 1.01 | S. cerevisiae deletion strains, locus YMR205C, strain PFK2, hits give low values 1.04 | S. cerevisiae deletion strains, locus YMR223W, strain ubp8, hits give low values 0.988 | S. cerevisiae deletion strains, locus YMR231W, strain pep5, hits give low values 1.02 | S. cerevisiae deletion strains, locus YMR307W, strain GAS1, hits give low values 0.994 | S. cerevisiae deletion strains, locus YNL067W, strain RPL9B, hits give low values 1.01 | S. cerevisiae deletion strains, locus YNL071W, strain lat1, hits give low values 1.02 | S. cerevisiae deletion strains, locus YNL128W, strain TEP1, hits give low values 1.01 | S. cerevisiae deletion strains, locus YNL153C, strain GIM3, hits give low values 0.998 | S. cerevisiae deletion strains, locus YNL183C, strain NPR1, hits give low values 0.95 | S. cerevisiae deletion strains, locus YNL209W, strain ssb2, hits give low values 1.01 | S. cerevisiae deletion strains, locus YNL233W, strain BNI4, hits give low values 1 | S. cerevisiae deletion strains, locus YNL248C, strain rpa49, hits give low values 0.966 | S. cerevisiae deletion strains, locus YNL250W, strain rad50, hits give low values 0.994 | S. cerevisiae deletion strains, locus YNL271C, strain bni1, hits give low values 0.984 | S. cerevisiae deletion strains, locus YNL298W, strain CLA4, hits give low values 0.968 | S. cerevisiae deletion strains, locus YNL307C, strain MCK1, hits give low values 1.01 | S. cerevisiae deletion strains, locus YNL322C, strain KRE1 (second series), hits give low values 1.01 | S. cerevisiae deletion strains, locus YNL322C, strain KRE1, hits give low values 1 | S. cerevisiae deletion strains, locus YNR049C, strain mso1, hits give low values 1.02 | S. cerevisiae deletion strains, locus YNR052C, strain pop2, hits give low values 0.995 | S. cerevisiae deletion strains, locus YOL006C, strain TOP1, hits give low values 1.03 | S. cerevisiae deletion strains, locus YOL012C, strain htz1 0.944 | S. cerevisiae deletion strains, locus YOL147C, strain pex11, hits give low values 0.991 | S. cerevisiae deletion strains, locus YOR001W, strain rrp6, hits give low values 1.04 | S. cerevisiae deletion strains, locus YOR061W, strain CKA2, hits give low values 1 | S. cerevisiae deletion strains, locus YOR069W, strain VPS5, hits give low values 1.01 | S. cerevisiae deletion strains, locus YOR070C, strain gyp1, hits give low values 1.01 | S. cerevisiae deletion strains, locus YOR080W, strain dia2, hits give low values 1.01 | S. cerevisiae deletion strains, locus YOR083W, strain WHI5, hits give low values 1.02 | S. cerevisiae deletion strains, locus YOR106W, strain vam3, hits give low values 1.02 | S. cerevisiae deletion strains, locus YOR136W, strain idh2, hits give low values 1.01 | S. cerevisiae deletion strains, locus YOR144C, strain elg1, hits give low values 0.996 | S. cerevisiae deletion strains, locus YOR184W, strain ser1, hits give low values 1 | S. cerevisiae deletion strains, locus YOR231W, strain MKK1, hits give low values 0.99 | S. cerevisiae deletion strains, locus YOR265W, strain rbl2, hits give low values 1.02 | S. cerevisiae deletion strains, locus YOR270C, strain vph1, hits give low values 1.04 | S. cerevisiae deletion strains, locus YOR290C, strain snf2, hits give low values 1 | S. cerevisiae deletion strains, locus YOR316C, strain cot1, hits give low values 1.01 | S. cerevisiae deletion strains, locus YPL051W, strain arl3, hits give low values 0.995 | S. cerevisiae deletion strains, locus YPL055C, strain LGE1, hits give low values 1.02 | S. cerevisiae deletion strains, locus YPL078C, strain atp4, hits give low values 1.03 | S. cerevisiae deletion strains, locus YPL106C, strain sse1, hits give low values 1.02 | S. cerevisiae deletion strains, locus YPL240C, strain hsp82, hits give low values 1.03 | S. cerevisiae deletion strains, locus YPL241C, strain CIN2, hits give low values 1 | S. cerevisiae deletion strains, locus YPL256C, strain CLN2, hits give low values 0.991 | S. cerevisiae deletion strains, locus YPR119W, strain clb2, hits give low values 1 | S. cerevisiae deletion strains, locus YPR141C, strain kar3, hits give low values 0.995 | S. cerevisiae deletion strains, locus YPR163C, strain tif3, hits give low values 1 | S. cerevisiae deletion strains, locus YPR167C, strain met16, hits give low values 1 | S. cerevisiae deletion strains, strain wtn01, hits give low values 0.985 | S. cerevisiae strains, strain wild type, hits give low values 1
